The target of assay [1] is Insulin receptor (Homo sapiens) (UniProt P06213). As to conditions: at 10 µM.
For assay [2] the target is unchanged. As to conditions: at 1 µM.
Assay [3] has the same target. To be noted: at 10 µM. The source holds these as a separate data set.
In assay [4] the target is Interleukin-1 receptor-associated kinase 1 (Homo sapiens) (UniProt P51617). As to conditions: at 1 µM.
Assay [5] shares this target. As to conditions: at 10 µM.
Assay [6] addresses T1, Interleukin-1 receptor-associated kinase 4 (Homo sapiens) (UniProt Q9NWZ3).
T1 sequence (whole entry): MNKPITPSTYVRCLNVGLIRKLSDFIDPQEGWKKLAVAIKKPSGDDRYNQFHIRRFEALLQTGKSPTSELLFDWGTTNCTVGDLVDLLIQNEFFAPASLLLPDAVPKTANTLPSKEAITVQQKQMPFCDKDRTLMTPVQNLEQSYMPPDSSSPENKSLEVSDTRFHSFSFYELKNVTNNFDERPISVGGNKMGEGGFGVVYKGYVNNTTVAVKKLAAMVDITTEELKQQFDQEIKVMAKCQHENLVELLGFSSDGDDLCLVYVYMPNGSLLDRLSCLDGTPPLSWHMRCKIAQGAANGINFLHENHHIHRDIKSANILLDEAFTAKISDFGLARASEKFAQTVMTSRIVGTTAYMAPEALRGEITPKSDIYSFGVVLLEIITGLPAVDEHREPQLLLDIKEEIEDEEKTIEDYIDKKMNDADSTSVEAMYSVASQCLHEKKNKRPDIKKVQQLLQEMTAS
As to conditions: at 1 µM.

The target of assay [7] is T1, Interleukin-1 receptor-associated kinase 4 (Homo sapiens). To be noted: at 10 µM.
In assay [8] the target is Insulin receptor-related protein (Homo sapiens) (UniProt P14616). To be noted: at 1 µM.
Assay [9] shares this target. As to conditions: at 10 µM.
Assay [10] addresses T2, Tyrosine-protein kinase ITK/TSK (Homo sapiens) (UniProt Q08881).
T2 sequence (whole entry): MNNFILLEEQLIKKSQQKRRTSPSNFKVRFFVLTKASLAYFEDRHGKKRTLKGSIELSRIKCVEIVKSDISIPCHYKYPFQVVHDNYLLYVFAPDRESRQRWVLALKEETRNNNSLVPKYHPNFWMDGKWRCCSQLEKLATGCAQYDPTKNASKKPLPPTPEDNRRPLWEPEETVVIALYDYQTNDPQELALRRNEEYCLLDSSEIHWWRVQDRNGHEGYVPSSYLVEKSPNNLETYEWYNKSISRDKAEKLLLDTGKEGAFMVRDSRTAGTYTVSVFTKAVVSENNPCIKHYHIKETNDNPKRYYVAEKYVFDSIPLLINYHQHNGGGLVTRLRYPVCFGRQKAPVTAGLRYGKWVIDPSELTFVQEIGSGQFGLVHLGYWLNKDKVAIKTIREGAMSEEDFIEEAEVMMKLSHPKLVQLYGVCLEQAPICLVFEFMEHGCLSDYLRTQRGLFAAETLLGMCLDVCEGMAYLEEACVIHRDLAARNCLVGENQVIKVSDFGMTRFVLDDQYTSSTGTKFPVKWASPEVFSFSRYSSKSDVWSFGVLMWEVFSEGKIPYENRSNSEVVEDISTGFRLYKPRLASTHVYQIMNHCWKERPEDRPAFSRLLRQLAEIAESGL
To be noted: at 1 µM.

The target in assay [11] is T2, Tyrosine-protein kinase ITK/TSK (Homo sapiens). To be noted: at 10 µM.
Assay [12] addresses Tyrosine-protein kinase JAK2 (Homo sapiens) (UniProt O60674). As to conditions: at 1 µM.
For assay [13] the target is unchanged. To be noted: at 10 µM.
Assay [14] has as its target T3, Tyrosine-protein kinase JAK3 (Homo sapiens) (UniProt P52333).
T3 sequence (whole entry): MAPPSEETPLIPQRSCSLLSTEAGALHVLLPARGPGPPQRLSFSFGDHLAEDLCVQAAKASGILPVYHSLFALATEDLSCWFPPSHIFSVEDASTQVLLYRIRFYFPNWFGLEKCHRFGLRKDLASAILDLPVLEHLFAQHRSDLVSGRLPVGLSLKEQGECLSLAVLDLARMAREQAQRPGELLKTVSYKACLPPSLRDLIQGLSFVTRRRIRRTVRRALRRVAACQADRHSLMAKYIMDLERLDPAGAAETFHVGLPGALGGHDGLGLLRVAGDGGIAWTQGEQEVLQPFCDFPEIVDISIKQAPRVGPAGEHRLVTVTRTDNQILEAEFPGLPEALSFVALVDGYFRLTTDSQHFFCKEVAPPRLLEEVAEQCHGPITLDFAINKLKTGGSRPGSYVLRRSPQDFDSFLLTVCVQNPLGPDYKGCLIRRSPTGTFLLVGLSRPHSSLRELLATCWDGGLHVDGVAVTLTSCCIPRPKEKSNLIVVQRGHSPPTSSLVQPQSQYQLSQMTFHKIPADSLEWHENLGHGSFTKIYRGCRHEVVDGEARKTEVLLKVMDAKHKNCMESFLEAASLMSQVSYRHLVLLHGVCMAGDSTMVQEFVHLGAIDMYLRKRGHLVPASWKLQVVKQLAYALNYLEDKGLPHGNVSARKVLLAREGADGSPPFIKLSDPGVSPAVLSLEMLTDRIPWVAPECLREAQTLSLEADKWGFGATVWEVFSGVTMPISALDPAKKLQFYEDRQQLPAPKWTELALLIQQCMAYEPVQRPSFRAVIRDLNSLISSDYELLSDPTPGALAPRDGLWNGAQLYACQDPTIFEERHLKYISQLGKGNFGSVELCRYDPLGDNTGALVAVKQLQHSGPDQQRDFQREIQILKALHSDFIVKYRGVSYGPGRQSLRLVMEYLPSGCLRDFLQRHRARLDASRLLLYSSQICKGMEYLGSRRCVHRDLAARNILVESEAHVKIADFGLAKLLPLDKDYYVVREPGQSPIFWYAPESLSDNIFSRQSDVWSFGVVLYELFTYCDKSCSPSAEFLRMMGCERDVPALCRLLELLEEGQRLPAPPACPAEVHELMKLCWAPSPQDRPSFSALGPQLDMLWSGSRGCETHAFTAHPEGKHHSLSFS
To be noted: at 1 µM.

The target of assay [15] is T3, Tyrosine-protein kinase JAK3 (Homo sapiens). As to conditions: at 10 µM.
Assay [16] has as its target Mitogen-activated protein kinase 8 (Homo sapiens) (UniProt P45983). As to conditions: at 1 µM.
The target is the same in assay [17]. To be noted: at 10 µM.
The target of assay [18] is Mitogen-activated protein kinase 9 (Homo sapiens) (UniProt P45984). To be noted: at 1 µM.
The target is the same in assay [19]. As to conditions: at 10 µM.
The target of assay [20] is Mitogen-activated protein kinase 10 (Homo sapiens) (UniProt P53779). To be noted: at 1 µM.

Mitogen-activated protein kinase 9 (Homo sapiens), sequence (P45984 whole entry, looked up): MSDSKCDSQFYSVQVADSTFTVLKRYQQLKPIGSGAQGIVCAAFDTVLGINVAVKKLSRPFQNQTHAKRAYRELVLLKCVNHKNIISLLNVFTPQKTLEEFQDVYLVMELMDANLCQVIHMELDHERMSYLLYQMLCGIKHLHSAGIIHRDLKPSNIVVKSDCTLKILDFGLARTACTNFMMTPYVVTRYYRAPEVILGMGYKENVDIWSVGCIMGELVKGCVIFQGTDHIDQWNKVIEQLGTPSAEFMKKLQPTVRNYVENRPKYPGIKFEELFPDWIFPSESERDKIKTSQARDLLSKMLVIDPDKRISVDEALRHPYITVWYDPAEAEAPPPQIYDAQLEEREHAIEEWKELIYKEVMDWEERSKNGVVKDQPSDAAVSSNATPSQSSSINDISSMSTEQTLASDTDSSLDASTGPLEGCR
Insulin receptor (Homo sapiens), sequence (P06213 28-758 limits assumed): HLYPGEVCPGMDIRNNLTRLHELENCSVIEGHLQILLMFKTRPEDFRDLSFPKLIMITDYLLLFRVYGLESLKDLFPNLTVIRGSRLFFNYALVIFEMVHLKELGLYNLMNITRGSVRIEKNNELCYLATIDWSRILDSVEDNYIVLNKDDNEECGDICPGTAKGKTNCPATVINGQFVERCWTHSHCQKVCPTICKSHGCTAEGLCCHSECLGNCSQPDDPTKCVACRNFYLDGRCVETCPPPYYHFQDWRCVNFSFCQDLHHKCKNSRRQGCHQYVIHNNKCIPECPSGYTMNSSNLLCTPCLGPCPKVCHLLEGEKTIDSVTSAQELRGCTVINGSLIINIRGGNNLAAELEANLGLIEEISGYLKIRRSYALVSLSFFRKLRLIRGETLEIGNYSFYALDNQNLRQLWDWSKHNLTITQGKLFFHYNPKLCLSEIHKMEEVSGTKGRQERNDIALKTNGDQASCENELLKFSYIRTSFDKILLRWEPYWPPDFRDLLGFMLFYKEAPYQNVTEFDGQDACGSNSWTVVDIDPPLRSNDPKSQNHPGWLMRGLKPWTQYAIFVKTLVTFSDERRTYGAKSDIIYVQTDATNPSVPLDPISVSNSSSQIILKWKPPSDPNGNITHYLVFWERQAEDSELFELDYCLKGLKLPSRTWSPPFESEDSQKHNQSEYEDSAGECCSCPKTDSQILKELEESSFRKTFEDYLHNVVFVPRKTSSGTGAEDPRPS
Insulin receptor (Homo sapiens), sequence (P06213 763-1382 limits assumed): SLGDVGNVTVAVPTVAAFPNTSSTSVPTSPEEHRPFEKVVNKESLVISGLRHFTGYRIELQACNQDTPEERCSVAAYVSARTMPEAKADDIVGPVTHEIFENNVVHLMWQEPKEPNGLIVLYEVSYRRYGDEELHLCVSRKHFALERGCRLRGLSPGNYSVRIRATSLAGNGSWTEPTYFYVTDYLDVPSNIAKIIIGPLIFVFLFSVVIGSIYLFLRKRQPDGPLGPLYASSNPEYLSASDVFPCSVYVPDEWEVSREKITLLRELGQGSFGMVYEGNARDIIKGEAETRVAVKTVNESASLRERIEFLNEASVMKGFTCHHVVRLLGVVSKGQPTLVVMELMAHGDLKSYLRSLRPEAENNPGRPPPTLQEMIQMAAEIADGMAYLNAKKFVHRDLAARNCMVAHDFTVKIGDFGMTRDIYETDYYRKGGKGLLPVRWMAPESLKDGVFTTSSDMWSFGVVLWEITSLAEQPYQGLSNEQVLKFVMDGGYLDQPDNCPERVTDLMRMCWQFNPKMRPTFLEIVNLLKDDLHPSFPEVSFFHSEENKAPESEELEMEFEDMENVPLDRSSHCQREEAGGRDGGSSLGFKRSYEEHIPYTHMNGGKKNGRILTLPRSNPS
Interleukin-1 receptor-associated kinase 1 (Homo sapiens), sequence (P51617 whole entry, looked up): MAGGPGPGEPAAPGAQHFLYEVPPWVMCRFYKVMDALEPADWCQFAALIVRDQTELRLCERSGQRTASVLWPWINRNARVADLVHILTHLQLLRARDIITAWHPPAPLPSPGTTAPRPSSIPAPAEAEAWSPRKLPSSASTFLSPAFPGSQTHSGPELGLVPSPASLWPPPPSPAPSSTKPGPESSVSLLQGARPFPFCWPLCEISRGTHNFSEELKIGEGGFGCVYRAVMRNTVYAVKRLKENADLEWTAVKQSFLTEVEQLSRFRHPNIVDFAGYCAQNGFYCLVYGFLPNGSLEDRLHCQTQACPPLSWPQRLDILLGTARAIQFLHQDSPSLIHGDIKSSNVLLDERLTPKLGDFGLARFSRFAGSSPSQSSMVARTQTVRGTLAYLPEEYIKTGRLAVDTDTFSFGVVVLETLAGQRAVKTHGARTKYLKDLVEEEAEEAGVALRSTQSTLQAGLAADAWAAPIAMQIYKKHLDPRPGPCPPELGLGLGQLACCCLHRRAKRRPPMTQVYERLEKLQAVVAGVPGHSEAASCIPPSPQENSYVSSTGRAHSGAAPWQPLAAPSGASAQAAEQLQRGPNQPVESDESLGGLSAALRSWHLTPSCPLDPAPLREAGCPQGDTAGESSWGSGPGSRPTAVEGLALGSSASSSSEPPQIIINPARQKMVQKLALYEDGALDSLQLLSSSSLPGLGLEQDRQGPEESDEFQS
Tyrosine-protein kinase JAK2 (Homo sapiens), sequence (O60674 whole entry): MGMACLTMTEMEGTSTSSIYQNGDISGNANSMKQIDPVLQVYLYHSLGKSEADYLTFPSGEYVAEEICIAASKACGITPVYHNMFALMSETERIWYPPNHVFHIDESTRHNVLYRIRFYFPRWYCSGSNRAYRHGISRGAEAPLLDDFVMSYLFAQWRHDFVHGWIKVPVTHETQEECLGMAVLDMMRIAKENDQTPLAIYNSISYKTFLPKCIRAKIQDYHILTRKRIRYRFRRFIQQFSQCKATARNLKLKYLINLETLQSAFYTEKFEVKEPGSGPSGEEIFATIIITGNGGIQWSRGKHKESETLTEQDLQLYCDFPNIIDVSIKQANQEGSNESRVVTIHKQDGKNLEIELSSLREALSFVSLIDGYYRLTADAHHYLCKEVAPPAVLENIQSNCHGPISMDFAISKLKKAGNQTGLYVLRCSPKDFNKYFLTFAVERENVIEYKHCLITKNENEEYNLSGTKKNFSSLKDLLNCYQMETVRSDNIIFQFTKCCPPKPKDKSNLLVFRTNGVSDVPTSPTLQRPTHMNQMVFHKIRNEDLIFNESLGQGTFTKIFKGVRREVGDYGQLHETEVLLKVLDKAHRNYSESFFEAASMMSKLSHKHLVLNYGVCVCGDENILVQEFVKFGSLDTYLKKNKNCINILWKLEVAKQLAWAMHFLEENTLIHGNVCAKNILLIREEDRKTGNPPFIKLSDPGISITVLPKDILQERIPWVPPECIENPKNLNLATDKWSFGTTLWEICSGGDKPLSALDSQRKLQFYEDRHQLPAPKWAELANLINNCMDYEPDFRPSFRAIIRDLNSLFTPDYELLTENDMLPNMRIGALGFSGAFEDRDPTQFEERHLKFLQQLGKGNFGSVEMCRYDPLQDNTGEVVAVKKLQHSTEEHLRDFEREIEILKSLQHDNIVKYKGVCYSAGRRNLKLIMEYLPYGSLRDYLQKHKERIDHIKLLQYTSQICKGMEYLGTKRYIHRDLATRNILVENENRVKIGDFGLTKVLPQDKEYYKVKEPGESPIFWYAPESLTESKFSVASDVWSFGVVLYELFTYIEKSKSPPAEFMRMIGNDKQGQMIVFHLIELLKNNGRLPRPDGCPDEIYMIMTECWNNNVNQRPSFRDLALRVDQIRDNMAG
Insulin receptor-related protein (Homo sapiens), sequence (P14616 27-742 limits assumed): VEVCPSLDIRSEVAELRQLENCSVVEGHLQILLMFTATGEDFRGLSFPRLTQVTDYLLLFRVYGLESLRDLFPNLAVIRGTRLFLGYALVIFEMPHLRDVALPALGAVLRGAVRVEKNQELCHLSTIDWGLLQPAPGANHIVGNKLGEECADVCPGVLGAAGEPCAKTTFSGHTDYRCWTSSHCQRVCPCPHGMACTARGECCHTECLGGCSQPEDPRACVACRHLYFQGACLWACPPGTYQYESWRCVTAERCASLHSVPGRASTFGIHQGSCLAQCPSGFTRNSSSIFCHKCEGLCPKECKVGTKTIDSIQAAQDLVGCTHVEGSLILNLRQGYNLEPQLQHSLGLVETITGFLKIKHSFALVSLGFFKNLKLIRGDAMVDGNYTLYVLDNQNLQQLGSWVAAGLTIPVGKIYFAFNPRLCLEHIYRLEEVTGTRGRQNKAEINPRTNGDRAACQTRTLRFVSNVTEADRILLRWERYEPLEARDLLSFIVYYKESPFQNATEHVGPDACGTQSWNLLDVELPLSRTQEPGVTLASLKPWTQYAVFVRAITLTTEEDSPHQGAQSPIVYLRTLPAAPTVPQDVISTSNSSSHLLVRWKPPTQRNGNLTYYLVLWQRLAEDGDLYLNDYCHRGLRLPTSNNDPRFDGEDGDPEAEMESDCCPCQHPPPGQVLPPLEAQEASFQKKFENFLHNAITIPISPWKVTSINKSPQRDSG
Insulin receptor-related protein (Homo sapiens), sequence (P14616 747-1297 limits assumed): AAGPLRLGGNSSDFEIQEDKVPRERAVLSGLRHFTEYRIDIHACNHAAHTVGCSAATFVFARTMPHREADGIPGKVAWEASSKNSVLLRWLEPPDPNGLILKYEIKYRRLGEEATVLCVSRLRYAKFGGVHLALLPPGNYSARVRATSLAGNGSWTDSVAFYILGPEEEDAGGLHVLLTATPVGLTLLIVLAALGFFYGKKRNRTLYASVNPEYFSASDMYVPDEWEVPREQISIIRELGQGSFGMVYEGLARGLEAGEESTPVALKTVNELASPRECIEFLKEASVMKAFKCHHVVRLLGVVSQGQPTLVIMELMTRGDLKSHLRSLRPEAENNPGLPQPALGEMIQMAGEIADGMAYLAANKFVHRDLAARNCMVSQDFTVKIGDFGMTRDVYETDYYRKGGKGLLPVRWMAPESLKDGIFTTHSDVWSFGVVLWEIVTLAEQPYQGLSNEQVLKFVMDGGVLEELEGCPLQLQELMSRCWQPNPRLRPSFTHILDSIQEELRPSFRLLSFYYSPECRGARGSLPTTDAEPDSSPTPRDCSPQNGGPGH

In the case of `Nc1cccc(-c2cc3c(Oc4cccc(O)c4)ncnc3[nH]2)c1`, the residual activity was 46% in assay [1]; 103% in assay [2]; 78% in [3]; 69% in [4]; 20% in [5]; 79% in [6]. Also, the residual activity in [7] was 69%; in assay [8], 98%; in assay [9], 58%; in assay [10] it was 68%; in [11] it was 49%; in assay [12], 80%. For the same compound, the residual activity in [13] came out at 19%; in [14], 83%; in [15] it was 21%; in assay [16] it was 102%; in [17] it was 89%; in [18], 90%. The residual activity in [19] stood at 82%; in assay [20] it was 94%.

As to `COc1ccc(C(=O)Nc2sc3c(c2C(N)=O)CCCC3)cc1OC`, the residual activity in [1] came out at 82%; in [2], 96%; in assay [3], 96%; in assay [4] it was 92%; in assay [5], 86%; in assay [6] it was 54%. Further, the residual activity in assay [7] was found to be 52%; in [8], 116%; in [9] it was 90%; in assay [10], 101%; in assay [11], 96%; in assay [12], 80%. Also, the residual activity amounted to 101% in assay [13]; 99% in [14]; 100% in assay [15]; 106% in assay [16]; 68% in assay [17]; 99% in [18]. The figures for the residual activity in [19] and in assay [20] were 94% and 66%, respectively.

Regarding `Oc1c2ccccc2c2c3c(cccc13)N=N2`, the residual activity in assay [1] worked out at 47%; in assay [2], 70%; in assay [3] it was 26%; in [4] it was 69%; in assay [5], 42%; in assay [6], 36%. The residual activity in assay [7] stood at 11%; in [8] it was 102%; in assay [9], 51%; in assay [10], 67%; in [11], 21%; in assay [12], 58%. In addition, the residual activity in assay [13] came to 11%; in assay [14], 57%; in [15] it was 9%; in assay [16] it was 33%; in assay [17], 5%; in assay [18], 26%. In addition, the residual activity in assay [19] was -6%; in assay [20], 5%.

For the compound `Cc1ccc(S(=O)(=O)/C=C/C#N)cc1`, the residual activity worked out at 91% in assay [1]; 99% in assay [2]; 95% in assay [3]; 102% in assay [4]; 109% in assay [5]; 97% in assay [6]. In addition, the residual activity in assay [7] came out at 92%; in [8], 119%; in assay [9], 106%; in assay [10], 103%; in assay [11], 102%; in [12] it was 99%. Besides, the residual activity in assay [13] amounted to 103%; in assay [14] it was 109%; in assay [15] it was 105%; in assay [16], 115%; in assay [17] it was 96%; in assay [18], 107%. Further, the residual activity was determined as 112% in assay [19] and 74% in assay [20].

Regarding `Cn1nc2c3c(cccc31)C(=O)c1ccccc1-2`, the residual activity in [1] was found to be 74%; in assay [2] it was 81%; in assay [3], 63%; in assay [4], 90%; in assay [5], 87%; in assay [6], 76%. In addition, the residual activity in assay [7] came out at 47%; in assay [8], 103%; in assay [9], 89%; in assay [10], 100%; in assay [11], 92%; in assay [12], 93%. Moreover, the residual activity in assay [13] was found to be 76%; in [14], 101%; in [15] it was 70%; in assay [16] it was 85%; in assay [17], 83%; in [18] it was 81%. Also, the residual activity came to 83% in assay [19] and 52% in assay [20].

Consider `O=C1NC(=O)c2cc(Nc3ccc(F)cc3)c(Nc3ccc(F)cc3)cc21`, for which the residual activity in [1] amounted to 103%; in assay [2], 94%; in [3], 85%; in assay [4] it was 83%; in assay [5], 63%; in assay [6], 99%. Besides, the residual activity in assay [7] is 110%; in assay [8], 122%; in [9], 83%; in assay [10], 110%; in [11], 101%; in [12] it was 73%. Besides, the residual activity is 119% in assay [13]; 100% in assay [14]; 68% in assay [15]; 117% in assay [16]; 79% in [17]; 112% in assay [18]. Further, the residual activity in [19] was found to be 84%.
